Screening data as filed in PubChem.
CRE-bla Fsk = Cell signaling CRE-BLA (Fsk stim); CHO CRE-bla reporter (cAMP response element driving beta-lactamase), forskolin EC10, beta-lactamase ratio; Potency, µM (highest dose often 38.2 µM), for inactives: at the highest dose activity change, negative = inhibition, hits mostly activators; 71,000 compounds, 2.5% hits; AID 662, 2007; active = well fitted activation curve with a large enough effect in the signal ratio, with a control signal flat, not every such curve was filed as active; inconclusive = small, poorly fitted or top-dose-only effect, or effect the other way, or a change in a side signal; the % refers to the signal ratio; note: % of control where 0% means no effect
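Cells were plated overnight at 37 °C, exposed to compound titrations plus EC10 NKH 477 for 3 h, then given CCF4 dye for 2 h at room temperature. Blue/green (460/530 nm) ratio was converted to %Activity and AC50 values calculated.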
TSHR ag = qHTS Assay for Agonists of the Thyroid Stimulating Hormone Receptor. Thyrotropin receptor (Homo sapiens), P16473. 73,000 compounds, 0.48% hits. HEK293-CNG-TSHR cells (CNG channel as cAMP sensor), membrane potential dye, cAMP. Potency, µM (highest dose often 57.1 µM), for inactives: top-dose activation, actives largely listed as activators; active = well fitted activation curve with a large enough effect in the main read-out, with a control signal flat, not every such curve was filed as active; inconclusive = small, poorly fitted or top-dose-only effect, or a change in a side signal; inactive = no such curve, though single readings can be large or run the other way; % of control where 0% means no effect;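 note: the control signal comes from parental cells without the receptor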
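HEK 293 cells stably expressing TSHR and a modified CNG channel, with CNG-only parental cells as counterscreen, were preloaded 60 min at room temperature with membrane potential dye containing 100 uM RO 20-1724. Compound exposure was 30 min, and depolarization was read as fluorescence at 590 nm.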
Casp1 inh = qHTS Assay for Allosteric/Competitive Inhibitors of Caspase-1; 75,000 compounds, 0.03% hits; AID 900, 2007; P29466; Caspase-1 enzyme, Ac-WEHD-AFC fluorogenic rate; Potency, µM (doses to about 57.5 µM), inactives show top-dose activity change, negative = inhibition, actives largely listed as inhibitors;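 note: plate controls were vehicle for no effect and no substrate for full effect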
HEK293 cAMP cs = qHTS Assay for Agonists of the Thyroid Stimulating Hormone Receptor: Activators of Intracellular cAMP Concentrations in Parental HEK 293; parental HEK293 CNG cAMP sensor, membrane potential fluorescence; Potency, µM (doses to about 57.1 µM), for inactives: at the highest dose activation, actives largely listed as activators; 73,000 compounds, 2.5% hits; note: % of control where 0% means no effect; nearly all actives have a fitted effect of over 55% in size
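Counterscreen for endogenous-receptor signalling: CNG-channel HEK 293 cells report cAMP rise by membrane depolarization. After 60 min dye equilibration with 100 uM RO 20-1724, compounds incubated 30 min before bottom-read fluorescence at 590 nm.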
USP2a inhib = qHTS Assay for Inhibitors of Ubiquitin-specific Protease USP2a. 60,000 compounds, 0.1% hits. AID 927, 2007. USP2a enzymatic assay, qHTS inhibition. Ubiquitin carboxyl-terminal hydrolase 2 (Homo sapiens), O75604. Potency, µM (doses to about 38.3 µM), inactives show top-dose activity change, negative = inhibition, actives largely listed as inhibitors; note: nearly all actives have a fitted effect of over 60% in size
Target sequence (O75604 whole entry, looked up): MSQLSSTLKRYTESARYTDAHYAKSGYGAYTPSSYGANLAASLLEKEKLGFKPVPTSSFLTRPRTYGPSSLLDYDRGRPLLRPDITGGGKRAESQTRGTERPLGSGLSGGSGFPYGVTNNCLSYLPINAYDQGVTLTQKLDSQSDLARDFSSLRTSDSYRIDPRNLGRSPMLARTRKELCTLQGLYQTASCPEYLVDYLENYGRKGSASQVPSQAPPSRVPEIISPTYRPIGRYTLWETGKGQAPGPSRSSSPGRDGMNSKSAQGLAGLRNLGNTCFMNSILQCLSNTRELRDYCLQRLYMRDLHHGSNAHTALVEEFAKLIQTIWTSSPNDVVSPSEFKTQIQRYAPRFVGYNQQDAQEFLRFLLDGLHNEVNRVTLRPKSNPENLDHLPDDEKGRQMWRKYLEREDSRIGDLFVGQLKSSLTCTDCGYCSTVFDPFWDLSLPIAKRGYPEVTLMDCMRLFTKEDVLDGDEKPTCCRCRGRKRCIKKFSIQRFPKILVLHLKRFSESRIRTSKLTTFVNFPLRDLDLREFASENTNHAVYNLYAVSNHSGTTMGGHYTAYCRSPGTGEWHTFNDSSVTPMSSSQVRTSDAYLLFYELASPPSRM
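USP2 core (20nM final) preincubated 30 min RT with compound, then Ub-PLA2 20nM and NBD C6-HPC 20uM final added; buffer 20mM Tris-HCl pH 8.0, 2mM CaCl2. Fluorescence Ex 460/Em 535 read at 0 and 2.5 h; normalized to NEM.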
Caspase-7 inhib = qHTS Assay for Allosteric/Competitive Inhibitors of Caspase-7; Potency, µM (titrated, usually from 57.5 µM), for the others: top-dose activity change, negative = inhibition, hits mostly inhibitors; P55210; 75,000 compounds, 0.02% hits; recombinant caspase-7, Ac-DEVD-AFC fluorescence rate; active = well fitted inhibition curve with a large enough effect in the main read-out, with a control signal flat, not every such curve was filed as active; inconclusive = small, poorly fitted or top-dose-only effect, or a change in a side signal; note: % of control where 0% means no effect
The depositor's hits bear a star; u = inconclusive; x = no result given; ! = a repeat was not active; [ ] = another dose, or the depositor's remark. This is a sample that favours compounds with a hit; in the whole collection about 5% have one here. Unless noted, calls come from the whole dose curve; as a rule, active = well fitted curve in the direction sought with a large enough effect; inconclusive = small, poorly fitted or top-dose-only effect, or another doubt; inactive = no such curve, though single readings can be large; an effect the other way counts as inactive or inconclusive. Potency is the fitted concentration of half-maximal effect.

SMILES	CRE-bla Fsk	TSHR ag	Casp1 inh	HEK293 cAMP cs	USP2a inhib	Caspase-7 inhib
COc1ccc(CNc2ccnc(-c3ccccc3C(F)(F)F)n2)c(OC)c1	4%	u	0%	7.9µM*	-13%	0%
Nc1ccn([C@@H]2O[C@H](COC(=O)C34CC5CC(CC(C5)C3)C4)[C@@H](O)[C@@H]2O)c(=O)n1	22%[7.6 µM]	-1%[11.4 µM]	-1%[11.5 µM]	-1%[11.4 µM]	x	-1%[11.5 µM]
CCCc1cc(C(N)=O)c(NC(=O)c2ccoc2C)s1	10µM*	-3%	-14%	-2%	35%	-8%
COc1ccc(OC2C(O)COC2/C=C/C#Cc2ccccc2)cc1 (stereo unspecified)	x	-1%[11.4 µM]	-1%[11.5 µM]	4%[11.4 µM]	x	1%[11.5 µM]
CCn1cc(Br)c(C(=O)Nc2ccc(C(=O)OC(C)C)cc2)n1	9%	-3%	0%	5%	2%	0%
O[Si@](CCCN1CCCCC1)(c1ccc(F)cc1)C1CCCCC1	-5%	u	-2%	u	3%	2%
CCOC(=O)c1c(NC(=O)c2cccs2)sc(C)c1CC	13µM*	x	u	15%	x	u
COCCn1c(SCC(=O)N2CCCc3ccccc32)nnc1-c1ccco1	u	2%	0%	11%	-7%	0%
Nc1nc(SCc2ccc([N+](=O)[O-])cc2)c2ncn([C@@H]3O[C@@H](CO)[C@@H](O)[C@H]3O)c2n1	-4%	2%	-1%	-18%	2%	0%
Cc1cc(-n2c(SCC(=O)NCc3cccs3)nc3n[nH]c(C)c3c2=N)ccc1Cl	u	23%	-4%	25%	27%	-6%
COc1ccc(-n2c(=O)c(C)nc3cnc(N(C)C)nc32)cc1	13µM*	x	x	22%	24%	u
Cc1ccc(-n2ncc3c(=O)n(CC(=O)OCc4ccccc4)cnc32)cc1	-2%	u	1%	25µM*	-7%	0%
c1ccc(CN2CCC3(CC2)SSC2(CCN(Cc4ccccc4)CC2)SS3)cc1	-13%[7.6 µM]	3%[11.4 µM]	4%[11.5 µM]	-5%[11.4 µM]	x	-1%[11.5 µM]
CCN(C(=O)c1c(-c2ccccc2)noc1C)c1ccccc1	u	10µM*	0%	8%	10%	0%
COc1ccc(OC)c(NC(=O)CSc2nnc(-c3ccco3)n2-c2ccccc2)c1	2.5µM*	24%	-1%	26%	9%	-1%
CCOC(=O)c1ccccc1NC(=O)c1cccs1	u	u	0%	25µM*	3%	0%
CCOC(=O)c1ccccc1NC(=O)CSc1nnc(COc2ccccc2)n1CC	4%	u	-3%	16µM*	x	-6%
c1ccc(CNc2nc3ccccc3n3cnnc23)nc1	13µM*	-6%	3%	4%	x	-3%
O=Cc1ccc(CO)o1	1%	u	-2%	17%	x	1%
COc1ccccc1S(=O)(=O)Cc1ccc(C(=O)N2CCN(c3ccccc3)CC2)o1	7%	12%	-1%	19%	21%	1%
O=C(c1ccco1)N1c2ccccc2Sc2ccccc21	-9%	u	-3%	20µM*	-3%	1%
COc1ccccc1-c1cc(C(=O)N2CCc3ccccc3C2)no1	u	23%	-3%	23%	x	-4%
COc1ccc(-c2nc(S(=O)(=O)c3ccc(C)cc3)c(N3CCCC3)o2)cc1	-6%	u	0%	u	-9%	0%
COc1ccccc1-c1nc(C#N)c(N2CCC(Cc3ccccc3)CC2)o1	u	u	-3%	u	-15%	-3%
CCn1c(=O)c(C(=O)NCc2ccc(OC)cc2)c(O)c2ccccc21	u	7%	-1%	3%	1%	0%
SMILES	CRE-bla Fsk	TSHR ag	Casp1 inh	HEK293 cAMP cs	USP2a inhib	Caspase-7 inhib
COc1ncc2nc(-c3cccs3)c(=O)n(Cc3ccc(F)cc3)c2n1	u	u	x	u	103%	u
CCOC(=O)C1CCN(C(C(=O)Nc2ccc3c(c2)OCCO3)c2ccccc2)CC1 (stereo unspecified)	-5%	u	1%	13µM*	6%	2%
O=C1c2ccccc2-c2n[nH]c3cccc1c23	16µM*!	u	x	u	25%	u
COc1cccc(Cn2c(=O)c(CCc3ccccc3)nc3cnc(N4CCOCC4)nc32)c1	2µM*	-1%	-11%	25%	27%	-14%
COC(=O)[C@@]1(Cc2ccc(OC)cc2)[C@H]2c3cc(C(=O)N4CCCC4)n(Cc4cc(F)cc5c4OCOC5)c3C[C@H]2CN1C(=O)c1ccccc1	0%	u	-2%	4µM*	x	-4%
N#Cc1nc(COc2ccc(F)cc2)oc1N1CCC(Cc2ccccc2)CC1	u	u	2%	4µM*	-6%	-1%
O=S(=O)(c1ccc(F)c2ccccc12)N1CCCCC1	-8%	u	1%	32µM*	5%	-1%
CCn1c(SCc2ccc(OC)cc2)nnc1-c1ccncc1	u	u	-4%	25µM*	-6%	-5%
COc1ccc(CCNC(=O)c2c[nH]c3ccccc3c2=O)cc1OC	10µM*	-4%	2%	-22%	12%	0%
Cc1ccc(C)c(C(=N)c2ccccc2Cc2ccccc2)c1	9%[7.6 µM]	x	-2%[11.5 µM]	21%[11.4 µM]	x	4%[11.5 µM]
Cc1nn(-c2ccc(F)cc2)c2nc(N)c(C#N)c(-c3cccs3)c12	7.9µM*	28%	u	12%	31%	-16%
COc1ccc(-c2nnc(Nc3nc4c(OC)cccc4s3)o2)cc1	13µM*	u	-3%	u	15%	-20%
COc1ccccc1-n1nc(C(=O)Nc2ccc3c(c2)OCO3)c2ccccc2c1=O	u	11%	-1%	25%	18%	-2%
[O-][n+]1onc2c1CCc1c-2nc(-c2ccccc2)n1OCc1ccccc1	15%	u	-3%	13µM*	-4%	-1%
CCCSc1nnc(-c2cccc(S(=O)(=O)N(C)C)c2)n1-c1cc(OC)ccc1OC	12%	u	-2%	7.9µM*	16%	1%
FC(F)(F)c1ccccc1-c1nc(N2CCNCC2)c2ccccc2n1	0%	2%	3%	9%	-9%	1%
CC12C=C(/C=C/c3ccccc3)C(C)(C1)C(c1ccccc1)CC2=O (stereo unspecified)	x	-3%[11.4 µM]	1%[11.5 µM]	7%[11.4 µM]	x	1%[11.5 µM]
O=C(O)c1cc(S(=O)(=O)Nc2cccc(F)c2)ccc1Cl	x	4%	-2%	-9%	x	0%
